In all, about 48,000 compounds went through this assay and about 13,000 (27%) showed an effect of 50% or more. The list shows a part of the results.

Results on 92 molecules are retold here after ChEMBL document CHEMBL3988442, “University of Dundee, Small-Polar-MMV Screening Library” (2021).

The test system of this experiment is Wolbachia pipientis. In words: Anti-Wolbachia Cell-Based Screen. The class given is functional. On the set-up: scale not given: in the data most compounds retested in dose-response had high values. As to conditions: 5 µM.
Consider `CC(C)=CCC/C(C)=C\CNCc1ccco1`, for which the “Percent Effect” value is given as -4.355%.
Take `COc1ccc(NC(=O)N2CCN(c3ncccn3)CC2)cn1`: the “Percent Effect” value is recorded as 4.438%.
`O=C1O[C@@H]2CN(Cc3ccccc3F)C[C@@H]2N1CCCN1CCOCC1`: the “Percent Effect” value is 2.415%.
Under `Cc1ccoc1C(=O)N1C[C@H]2CCC[C@@]2(COCc2ccncc2)C1.O=C(O)C(F)(F)F` stands 6.221%; under `Cc1ccc(C)c(OCCN2CCC(N3CCNC3=O)CC2)c1`, -4.141%; under `CCc1ccc(C(NCC(N)=O)C(C)(C)C)o1` (configuration not stated), -15.62%.
Regarding `COC(=O)c1cccn1C1CCN(C(=O)c2cc(F)ccc2F)CC1`, the “Percent Effect” value was determined as 16.29%.
For `O=C(COCC(F)(F)F)Nc1nncs1`, the “Percent Effect” value is 9.109%.
On to `O=C(c1c[nH]cn1)N1CCC(n2cc(-c3ccsc3)nn2)CC1`, for which the “Percent Effect” value was -0.5309%.
With `CC(O)CN1CCN(C(=O)c2ccnc(N(C)C)c2)CC1` (configuration not stated), the “Percent Effect” value is listed as -11.32%.
For `CC(C)NC[C@H]1COCc2nc3cccnc3n21`, the “Percent Effect” value came out at -0.2965%.
In the case of `Cc1ccc(CN(C)C(=O)c2cccc(NC(N)=O)c2)o1`, the “Percent Effect” value is -0.4854%.
For the molecule `Cc1nc(-c2ccc(CC(=O)N3CCN(C(=O)C(C)C)CC3)cc2)cs1`, the “Percent Effect” value is listed as -9.711%.
As to `CO[C@H]1CN(C(C)C)C[C@@H]1NC(=O)c1cc(-c2ccccc2F)n[nH]1`, the “Percent Effect” value is -41.59%.
`O=C(Nc1ccccc1OCC(F)F)N[C@@H]1C=C[C@H](CO)C1`: the “Percent Effect” value was -12.74%.
With `COCC(=O)N1C[C@H](N(C)Cc2cncnc2)[C@H]2OCCC[C@H]21`, the “Percent Effect” value amounted to 102.5%.
For `c1ccc(C2CN(CCc3ccncc3)CCO2)cc1` (configuration not stated), the “Percent Effect” value came to 114.6%.
For the molecule `CC[C@H](C)[C@H](NC(=O)Cc1csc(-c2cccc(Cl)c2)n1)C(=O)O`, the “Percent Effect” value was -0.2804%.
The result for `CCN(CC(=O)N(C)C)S(=O)(=O)c1cnc2c(c1)c(C)nn2C` reads 5.433%; that for `CC(=O)N1CCC(NC2(Cc3cc(CN(C)C)on3)COC2)CC1`, -3.87%.
The result for `CCN(Cc1nc2c(cnn2C)c(=O)[nH]1)c1cccc(C)c1C` reads -14.78%; that for `O=C(N1CCCO1)[C@@]12CCO[C@@H]1CCN(Cc1cccs1)C2.O=C(O)C(F)(F)F`, 96.37%.
As for `CCS(=O)(=O)N1CCCC2(COCCN(c3cnccn3)C2)C1.O=C(O)C(F)(F)F` (configuration not stated), the “Percent Effect” value is recorded as -1.156%.
Turning to `CN1CCN(Cc2ccccc2CNC(=O)c2ccc(Br)cc2)CC1`, the “Percent Effect” value is reported as 1.874%.
On to `COCCCNC(=O)CN(C)C1CCCN(c2cccnn2)C1` (configuration not stated), for which the “Percent Effect” value is given as 138.8%.
Consider `O=C1CCCN1CCN1CCCCC1Cn1cccn1` (configuration not stated), for which the “Percent Effect” value was -13.35%.
Turning to `Cc1cc(N2CCN(c3ccc(=O)[nH]n3)CC2)nc(-c2ccncc2)n1`, the “Percent Effect” value is on record as 110.1%.
With `Cc1cc(C(C)(O)CNC(=O)C2(C)CCCC2)c(C)o1` (configuration not stated), the “Percent Effect” value is recorded as -0.4765%.
Take `Cc1ccc(N2CCO[C@H]3[C@H](OCC(=O)N4CCCC4)CC[C@@H]32)cc1.O=C(O)C(F)(F)F`: the “Percent Effect” value amounted to -12.38%.
Take `CC(C)c1nc(C2CCCN(c3nccc(N4CCCC4)n3)C2)no1` (configuration not stated): the “Percent Effect” value is -3.198%.
As for `CN1CC(=O)N(c2ccccc2)CC12CCN(Cc1nccn1C)C2.O=C(O)C(F)(F)F.O=C(O)C(F)(F)F` (configuration not stated), the “Percent Effect” value is listed as -13.15%.
In the case of `CN(c1ccc(F)c(F)c1)S(=O)(=O)c1cc(C(=O)O)cs1`, the “Percent Effect” value came to 2.683%.
As to `O=C(NCc1nnc2n1CCCCC2)N(Cc1ccncc1)C1CC1`, the “Percent Effect” value is recorded as -19.08%.
Consider `O=C(CC1CCN(CCc2ccccc2)CC1)NC1CCOCC1`, for which the “Percent Effect” value was 134.1%.
As for `CCN(CC1CCOCC1)C(=O)Cn1ccccc1=O`, the “Percent Effect” value is -19.1%.
For the molecule `CN1CC(c2ccccc2)CC12CCN(C(=O)c1ccc(Cl)cc1)CC2` (configuration not stated), the “Percent Effect” value was -14.14%.
Regarding `O=C(O)C(F)(F)F.O=C(c1ccco1)N1C[C@@H]2[C@@H](C1)OCC(=O)N2Cc1cccnc1`, the “Percent Effect” value is listed as -32.49%.
Consider `O=C(C1CSc2ccccc2O1)N1CCN(CCO)CC1` (configuration not stated), for which the “Percent Effect” value is -0.8425%.
With `c1nc2c(c(NCCCn3cncn3)n1)CCN(CC1CCOC1)CC2` (configuration not stated), the “Percent Effect” value is listed as 11.83%.
On to `Cc1cccc(C2(CNC(=O)CCNS(C)(=O)=O)CCCC2)c1`, for which the “Percent Effect” value is 4.767%.
Under `c1ccc(-c2noc(CCCN3CCCC3Cn3cncn3)n2)cc1` (configuration not stated) stands 100.9%.
With `O=C(CCc1nccs1)N1CCN(c2cccnn2)CC1`, the “Percent Effect” value is 5.775%.
Consider `COc1ccc(C(C)NCCC(N)=O)cc1F` (configuration not stated), for which the “Percent Effect” value is recorded as 53.8%.
For the molecule `CCOC(=O)CCNC(=O)N1CCOC(Cc2cccc(OC)c2)C1` (configuration not stated), the “Percent Effect” value was -8.536%.
Under `CCn1ccnc1C1CCN(C(=O)C(O)c2ccc(OC)cc2)CC1` (configuration not stated) stands 13.84%; under `Cc1ccc(CN(C)C(C(=O)O)c2ccc3c(c2)OCO3)o1` (configuration not stated), 114%; under `NC(=O)[C@H]1CCCN(c2nccc(-c3c[nH]nc3-c3cccnc3)n2)C1`, 113.5%.
On to `Cc1cnc(NC(=O)c2cccc(CN(C)Cc3ccno3)c2)s1`, for which the “Percent Effect” value was 0.9625%.
The result for `CSCCC(=O)N1CCCN(c2ccccc2C)CC1` reads -1.705%.
With `COc1cc2c(cc1OC)C(=O)C(Sc1nnc(C)o1)C2` (configuration not stated), the “Percent Effect” value was found to be 89.14%.
As for `Cc1nnc(NCC(c2ccco2)N(C)C)c(C#N)c1C` (configuration not stated), the “Percent Effect” value worked out at 0.3665%.
Regarding `CCc1csc(CNc2cc(C)nc(-c3cccnc3)n2)n1`, the “Percent Effect” value is 113.3%.
Under `CN1CCN(C(=O)C2CCCN2c2ncnc3ccsc23)CC1` (configuration not stated) stands -5.799%; under `O=C(NCC1CC2(CO1)CN(c1nncs1)C2)C1CCC1` (configuration not stated), 113.3%; under `COc1cccc(C(=O)Nc2cc(CC(C)C)nn2C)c1`, -2.904%.
Under `Cc1[nH]ncc1C(=O)N1CCCC(n2cncn2)C1` (configuration not stated) stands -1.83%; under `COCCn1cnnc1Cn1ccnc1-c1ccoc1`, 3.29%.
With `O=C(O)C(F)(F)F.O=C(c1ccccc1)N1CCCC2(CCN2Cc2cccc(F)c2)C1` (configuration not stated), the “Percent Effect” value was found to be 106.4%.
In the case of `CCNc1cc2c(nn1)CCN(C(=O)C1Cc3ccccc3O1)C2` (configuration not stated), the “Percent Effect” value was -6.016%.
Under `Cc1cc(CNC2CCc3nc(C(C)C)nn3C2)on1` (configuration not stated) stands 128.3%.
`Cc1ccccc1C(=O)N1C[C@@H](O)[C@H](N2CCOCC2)C1`: the “Percent Effect” value worked out at 137.5%.
Regarding `Cc1ccc(N2CC[C@H]3C[C@H](C(=O)NCc4ccco4)O[C@@H]3C2)cc1.O=C(O)C(F)(F)F`, the “Percent Effect” value is listed as 96.02%.
`CNC(=O)CN(C)c1nc(-c2ccncc2)nc2c1CCN(C(C)=O)C2`: the “Percent Effect” value is recorded as -5.976%.
For the molecule `CCn1nc(C)c(CNC(=O)NCC(C)(O)c2ccsc2)c1C` (configuration not stated), the “Percent Effect” value is -9.413%.
The result for `CC(=O)N1[C@H](Cn2cncn2)C[C@@H]2CN(Cc3cccnc3)CC[C@@H]21.O=C(O)C(F)(F)F.O=C(O)C(F)(F)F` reads -6.622%; that for `O=C(O)C(F)(F)F.O=C(c1ccco1)N1CC[C@@H]2CN(C3CCOCC3)CCO[C@@H]2C1`, 107.9%.
Consider `CCc1cnc(N2C[C@H]3C[C@H](C(=O)NC4CCC4)[C@@H](C2)O3)nc1`, for which the “Percent Effect” value was -0.2357%.
For the molecule `O=C(COCC(F)(F)C(F)F)N1CCC2(CCCN(CCO)C2=O)C1` (configuration not stated), the “Percent Effect” value is reported as -15.14%.
With `O=C1CC(c2ccc(F)c(F)c2)c2snc(C(=O)O)c2N1` (configuration not stated), the “Percent Effect” value is listed as 8.498%.
The result for `CCCc1cc(NCCC2CCCOC2)n2nccc2n1` (configuration not stated) reads -37.65%; that for `CCn1c(N)nc2cc(C(=O)N3Cc4ccccc4C3)cnc21`, -3.386%.
Regarding `Cc1ccc(CN(C(=O)NCCNC(=O)c2cccnc2)C(C)C)o1`, the “Percent Effect” value amounted to -0.6443%.
Turning to `Cc1cnn(CC2CCCN2C(=O)c2cn(-c3ccccc3)nc2C)c1` (configuration not stated), the “Percent Effect” value is -0.04653%.
As to `Cl.Cn1cc(CN2CCN(CC3(c4ccccc4)CC3)CC2)cn1`, the “Percent Effect” value came to 82.02%.
In the case of `CC(=O)N(C)Cc1ccc(OCc2cccs2)cc1`, the “Percent Effect” value is reported as 14.59%.
Consider `CN(CCO)Cc1nnc(C2CCN(C(=O)c3cccnc3)CC2)n1C`, for which the “Percent Effect” value is reported as -5.743%.
The result for `Cc1ccccc1CN1CCN(Cc2nccn2C)CC1` reads -1.21%; that for `Cc1ccc(CN(Cc2[nH]cnc2C)C2CC(C)(C)NC(C)(C)C2)o1.O=C(O)CC(O)(CC(=O)O)C(=O)O`, 115.3%; that for `C[C@@H]1CN(c2cccnn2)CC[C@@]1(O)C1CCOCC1`, 104.1%.
The result for `CCCn1ncnc1C(C)NC(=O)C1CCN(C(C)C)CC1` (configuration not stated) reads -2.448%; that for `Cc1ccnc(NCCSc2nccn2C)n1`, -1.785%; that for `Cc1nc2c(NCC(C)N(C)c3ccccc3)ncnc2o1` (configuration not stated), -36.58%.
The result for `CSCCC(=O)N1CCc2c(ncnc2N2CCOCC2)C1` reads -13.57%; that for `Cc1nc(C)n(CC2CCCCN2CCCS(N)(=O)=O)n1` (configuration not stated), -48.39%.
In the case of `Cc1ccc(CN2C[C@@H]3C[C@H](C(=O)NCC4CC4)N(C)[C@@H]3C2)o1.O=C(O)C(F)(F)F.O=C(O)C(F)(F)F`, the “Percent Effect” value is given as 102.8%.
Consider `CN(C)C(Cn1ccnc1-c1ccccc1C(=O)O)c1ccccc1Cl` (configuration not stated), for which the “Percent Effect” value is -23.61%.
Consider `O=C1N(Cc2ccc(F)c(F)c2)CCCC12CCN(C1CCCCC1)C2` (configuration not stated), for which the “Percent Effect” value amounted to -2.682%.
On to `CN1CCC(N(C)C[C@H]2CC[C@@H](Cc3cccc(O)c3)O2)CC1`, for which the “Percent Effect” value is listed as -5.981%.
Under `CC(CCNC(=O)NCCNc1cnccn1)c1ccccc1` (configuration not stated) stands 0.7277%; under `CC(c1nc(C(C)(C)C)no1)N1CCN(C(=O)CN2CCOCC2)CC1` (configuration not stated), 87.21%.
For `O=C(c1cnc2c(cnn2C2CCCC2)c1)N1CCN(CCO)CC1`, the “Percent Effect” value was 107.7%.
On to `Clc1ccc(-c2nnc([C@H]3CCN(C4CCCCC4)C3)o2)cc1`, for which the “Percent Effect” value is 11.2%.
